The record followed here is ChEMBL document CHEMBL5606458, “ASAP - ZIKV NS2B-NS3 protease fluorescence single point” (2024).

Screen size: about 2,700 compounds; about 160 (5.9%) showed an effect of 50% or more. Shown is part of a subset that was picked to be rich in strong results.

By inhibition is commonly meant the relative decrease from the control value, in per cent.

For the assay, the target named is Nonstructural protein 3 (Zika virus) (UniProt A0A024AXB9).
Chain of Nonstructural protein 3 (Zika virus) (A0A024AXB9 as listed by the source): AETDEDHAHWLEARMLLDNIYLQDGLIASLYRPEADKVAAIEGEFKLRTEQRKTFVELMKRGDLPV

Take `Cc1ccc(CNC(=O)c2cc(Cl)ccc2NS(=O)(=O)c2ccc(Oc3ccccc3Cl)cc2)s1`: the inhibition (PRVABC59, Concentration 49.5 uM, Number of replicates 2.0, Standard deviation 0.2822395742136887 %) stood at 41.1%; the inhibition (PRVABC59, Concentration 99.01 uM, Number of replicates 2.0, Standard deviation 0.310134718781715 %) was 25.2%; the inhibition (PRVABC59, Concentration 198.0 uM, Number of replicates 2.0, Standard deviation 2.1364830937799217 %) was -9.71%.

As for `O=C(NCC1CC1)c1cc(Cl)ccc1NS(=O)(=O)c1ccc(Oc2ccccc2Cl)cc1`, the inhibition by setting is: (PRVABC59, Concentration 49.5 uM, Number of replicates 2.0, Standard deviation 1.3484995448740613 %) 43%; (PRVABC59, Concentration 99.01 uM, Number of replicates 2.0, Standard deviation 16.06152873020096 %) 40.6%; (PRVABC59, Concentration 198.0 uM, Number of replicates 2.0, Standard deviation 0.4375207024201935 %) 45.6%.

As for `CC(C)CNC(=O)c1cc(Cl)ccc1NS(=O)(=O)c1ccc(Oc2ccccc2Cl)cc1`, the inhibition amounted to 58.6% (PRVABC59, Concentration 49.5 uM, Number of replicates 2.0, Standard deviation 0.3286348250544809 %); 54.7% (PRVABC59, Concentration 99.01 uM, Number of replicates 2.0, Standard deviation 0.058762822067828895 %); 37.6% (PRVABC59, Concentration 198.0 uM, Number of replicates 2.0, Standard deviation 2.167677830824169 %).

Regarding `COC[C@@H](C)CNC(=O)c1cc(Cl)ccc1NS(=O)(=O)c1ccc(Oc2ccccc2Cl)cc1`, the inhibition amounted to 40.8% (PRVABC59, Concentration 49.5 uM, Number of replicates 2.0, Standard deviation 0.1936300399043851 %); 39.9% (PRVABC59, Concentration 99.01 uM, Number of replicates 2.0, Standard deviation 0.11978876131329876 %); 17.9% (PRVABC59, Concentration 198.0 uM, Number of replicates 2.0, Standard deviation 0.12799289825703533 %).

Regarding `NCc1cccc(NC(=O)[C@@H](NC(=O)OCc2ccccc2)C(C2CCC2)C2CCC2)c1`, the inhibition by setting is: (PRVABC59, Concentration 49.5 uM, Number of replicates 2.0, Standard deviation 1.6304646588102472 %) 8.82%; (PRVABC59, Concentration 99.01 uM, Number of replicates 2.0, Standard deviation 1.5618151976061267 %) 76.8%; (PRVABC59, Concentration 198.0 uM, Number of replicates 2.0, Standard deviation 0.10609407012035098 %) 99.1%.

Take `NCc1cccc(NC(=O)[C@H]2COC3(CCOCC3)N2C(=O)OCc2ccccc2)c1`: the inhibition is, setting by setting: (PRVABC59, Concentration 49.5 uM, Number of replicates 2.0, Standard deviation 0.9938813563000084 %) 5.38%; (PRVABC59, Concentration 99.01 uM, Number of replicates 2.0, Standard deviation 1.914429893589366 %) 19%; (PRVABC59, Concentration 198.0 uM, Number of replicates 2.0, Standard deviation 1.323095447640423 %) 40.3%.

As to `NCc1cccc(NC(=O)c2cccc(NC(=O)OCc3ccccc3)n2)c1`, the inhibition is, setting by setting: (PRVABC59, Concentration 49.5 uM, Number of replicates 2.0, Standard deviation 2.909357334669415 %) 5.59%; (PRVABC59, Concentration 99.01 uM, Number of replicates 2.0, Standard deviation 2.139765153167162 %) 18.9%; (PRVABC59, Concentration 198.0 uM, Number of replicates 2.0, Standard deviation 5.981167842462736 %) 37.7%.

With `NCc1cccc(NC(=O)[C@@H](Cc2c[nH]c3ccccc23)NC(=O)OCc2ccccc2)c1`, the inhibition by setting is: (PRVABC59, Concentration 49.5 uM, Number of replicates 2.0, Standard deviation 3.967037724259516 %) 6.59%; (PRVABC59, Concentration 99.01 uM, Number of replicates 2.0, Standard deviation 5.155513103183051 %) 30%; (PRVABC59, Concentration 198.0 uM, Number of replicates 2.0, Standard deviation 1.4247172313715861 %) 61.6%.

For `NCc1cccc(NC(=O)[C@H]2Cc3ccccc3N2C(=O)OCc2ccccc2)c1`, the inhibition (PRVABC59, Concentration 49.5 uM, Number of replicates 2.0, Standard deviation 1.3458327451813832 %) was -2.12%; the inhibition (PRVABC59, Concentration 99.01 uM, Number of replicates 2.0, Standard deviation 2.0252321038631718 %) was 4.14%; the inhibition (PRVABC59, Concentration 198.0 uM, Number of replicates 2.0, Standard deviation 4.242354762898987 %) is 47.3%.

For the compound `NCc1cccc(NC(=O)[C@H]2CCCN(C(=O)OCc3ccccc3)C2)c1`, the inhibition runs as follows: (PRVABC59, Concentration 49.5 uM, Number of replicates 2.0, Standard deviation 2.781365363643047 %) 3.4%; (PRVABC59, Concentration 99.01 uM, Number of replicates 2.0, Standard deviation 2.023258788415892 %) 8.89%; (PRVABC59, Concentration 198.0 uM, Number of replicates 2.0, Standard deviation 2.4646681276670943 %) 18.5%.

Consider `CCn1ccnc(N[C@@H](Cc2c[nH]c3ccccc23)C(N)=O)c1=O`, for which the inhibition reads like this: (PRVABC59, Concentration 49.5 uM, Number of replicates 2.0, Standard deviation 1.4026673489298387 %) 18.1%; (PRVABC59, Concentration 99.01 uM, Number of replicates 2.0, Standard deviation 0.19191044848514063 %) 31.5%; (PRVABC59, Concentration 198.0 uM, Number of replicates 2.0, Standard deviation 0.4743186100928729 %) 43.7%.

`NCc1cccc(NC(=O)[C@@H](NC(=O)OCc2ccccc2)C2CCCCC2)c1`: the inhibition stood at 0.383% (PRVABC59, Concentration 49.5 uM, Number of replicates 2.0, Standard deviation 3.670746053577507 %); 19.8% (PRVABC59, Concentration 99.01 uM, Number of replicates 2.0, Standard deviation 4.852210894307134 %); 99.4% (PRVABC59, Concentration 198.0 uM, Number of replicates 2.0, Standard deviation 0.07712401232790286 %).

As to `COc1cc(COc2cccnc2F)nc(N2CCNCC2)n1`, the inhibition came to 9.4% (PRVABC59, Concentration 49.5 uM, Number of replicates 2.0, Standard deviation 3.471530038958882 %); 17.8% (PRVABC59, Concentration 99.01 uM, Number of replicates 2.0, Standard deviation 1.2510762616041597 %); 24.4% (PRVABC59, Concentration 198.0 uM, Number of replicates 2.0, Standard deviation 5.474495288404173 %).

For the compound `CC[C@H]1CCN(c2nccn(CC)c2=O)C1`, the inhibition is, setting by setting: (PRVABC59, Concentration 49.5 uM, Number of replicates 2.0, Standard deviation 1.4176871370399688 %) 4.12%; (PRVABC59, Concentration 99.01 uM, Number of replicates 2.0, Standard deviation 1.8963080974288338 %) 10.6%; (PRVABC59, Concentration 198.0 uM, Number of replicates 2.0, Standard deviation 0.25647537430637324 %) 21.7%.

With `CCn1ccnc(N2C[C@@H](O)[C@H](c3c[nH]c4ccccc34)C2)c1=O`, the inhibition (PRVABC59, Concentration 49.5 uM, Number of replicates 2.0, Standard deviation 0.5666151507099095 %) was 7.52%; the inhibition (PRVABC59, Concentration 99.01 uM, Number of replicates 2.0, Standard deviation 0.06434104176194275 %) came out at 18.6%; the inhibition (PRVABC59, Concentration 198.0 uM, Number of replicates 2.0, Standard deviation 0.18264623400765803 %) came out at 34.5%.

As to `Nc1nc(CN2CCNCC2)nc2ccccc12`, the inhibition (PRVABC59, Concentration 99.9 uM, Number of replicates 2.0, Standard deviation 4.738718872161362 %) was -7.53%.

In the case of `c1ccc2c([C@H]3CCN(CC[C@H]4CCCO4)C3)c[nH]c2c1`, the inhibition by setting is: (PRVABC59, Concentration 49.5 uM, Number of replicates 2.0, Standard deviation 2.014848974851422 %) 6.42%; (PRVABC59, Concentration 99.01 uM, Number of replicates 2.0, Standard deviation 1.491910771840746 %) 12.4%; (PRVABC59, Concentration 198.0 uM, Number of replicates 2.0, Standard deviation 1.9789597532326375 %) 21.4%.

Consider `O=C(O)c1cccc(NC(=O)c2cccc(OCc3c(Cl)cccc3Cl)c2)c1`, for which the inhibition by setting is: (PRVABC59, Concentration 49.5 uM, Number of replicates 2.0, Standard deviation 0.05325743212794187 %) 8.22%; (PRVABC59, Concentration 99.01 uM, Number of replicates 2.0, Standard deviation 0.43176580313712193 %) 15.3%; (PRVABC59, Concentration 198.0 uM, Number of replicates 2.0, Standard deviation 0.7170736679224038 %) 28.4%.

Take `NCc1ccc(C[C@H](NC(=O)c2ccccc2)C(=O)N2CCCCC2)cc1`: the inhibition amounted to 7.06% (PRVABC59, Concentration 49.5 uM, Number of replicates 2.0, Standard deviation 1.7023364994641166 %); 12.7% (PRVABC59, Concentration 99.01 uM, Number of replicates 2.0, Standard deviation 1.0175975565444826 %); 22% (PRVABC59, Concentration 198.0 uM, Number of replicates 2.0, Standard deviation 2.6267332126099125 %).

Take `NCc1ccc(C[C@H](NC(=O)c2ccccc2)C(=O)Nc2cccc(CN)c2)cc1`: the inhibition came to 29.4% (PRVABC59, Concentration 49.5 uM, Number of replicates 2.0, Standard deviation 1.4806761079016821 %); 48.1% (PRVABC59, Concentration 99.01 uM, Number of replicates 2.0, Standard deviation 0.13484294125181392 %); 65.1% (PRVABC59, Concentration 198.0 uM, Number of replicates 2.0, Standard deviation 0.4356460105984289 %).
